Shown are actives, neighbours in structure and some others; about 4.1% of the full set was active somewhere.
hgDAF-12 ag: H. glycines DAF-12 receptor agonists, primary screen, cell-based, luminescence, HEK293, GAL4 fusion, UAS-luciferase | HEK293 GAL4-hgDAF12 UAS-luciferase reporter, agonist luminescence; normalized to butyrate control | activation, % at 6.8 µM | 1.8% of 370,000 active;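 active = activation above a cutoff set at the mean of all screened compounds plus 3 SD, cut at about 10% in these data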;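 also: 0% = DMSO wells and 100% = sodium butyrate wells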
ssDAF-12 act: S. stercoralis DAF-12 nuclear receptor activators, primary screen, cell-based, luminescence, HEK293, GRIP1 co-expression, lit1-tk-luc | Nuclear hormone receptor DAF-12 (Strongyloides stercoralis) | HEK293 ssDAF-12/GRIP1 lit1-tk-luc reporter; % of 3 µM dafachronic acid response | 1% of 370,000 active | activation, % at 6.8 µM;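 active = activation above the mean over all tested compounds plus 3 SD, cut at about 0.9% in these data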;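 also: 0% = DMSO-only wells and 100% = 3 µM delta7-dafachronic acid wells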
DAX1 inh-1: DAX1 (NR0B1) inhibitors on StAR promoter, primary screen, cell-based, luminescence, SF-1 (NR5A1), full-length DAX-1 | inhibition, % at 6.8 µM | 1.1% of 370,000 active | HEK293T StAR-luciferase reporter, SF-1/DAX-1 repression relief;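 active = inhibition above the mean over all tested compounds plus 3 SD, cut at about 3.6% in these data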;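 also: 0% = DAX-1 cells with DMSO and 100% = cells lacking DAX-1 with DMSO; higher inhibition means more luminescence from relief of DAX-1 repression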
hcDAF12 agonist: H. contortus DAF-12 nuclear receptor activators, primary screen, cell-based, luminescence, HEK293, lit1-tk-luc reporter; HEK293 hcDAF-12 lit1-tk-luc reporter; 0% DMSO, 100% Δ7-dafachronic acid; 1.4% of 370,000 active; AID 652067, 2013; activation, % at 6.8 µM;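 active = activation above the mean of all tested compounds plus 3 SD, cut at about 5.5% in these data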;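 also: 100% = response to 3 µM Δ7-dafachronic acid high control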
DAX1 inh-2: DAX1 (NR0B1) inhibitors, primary screen, cell-based, HEK293, Gal4-DAX1, luciferase luminescence; Nuclear receptor subfamily 0 group B member 1 (Homo sapiens), P51843; HEK293 Gal4-DAX1 luciferase reporter; inhibition, % at 6.75 µM; 0.99% of 340,000 active;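 active = inhibition above the mean over all tested compounds plus 3 SD, cut at about 4.2% in these data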;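 also: 0% = DAX1-transfected cells with DMSO and 100% = empty-vector control cells with DMSO; inhibition shows as a rise in luminescence from relieved DAX1 repression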
Target sequence (P51843 207-470 limits assumed): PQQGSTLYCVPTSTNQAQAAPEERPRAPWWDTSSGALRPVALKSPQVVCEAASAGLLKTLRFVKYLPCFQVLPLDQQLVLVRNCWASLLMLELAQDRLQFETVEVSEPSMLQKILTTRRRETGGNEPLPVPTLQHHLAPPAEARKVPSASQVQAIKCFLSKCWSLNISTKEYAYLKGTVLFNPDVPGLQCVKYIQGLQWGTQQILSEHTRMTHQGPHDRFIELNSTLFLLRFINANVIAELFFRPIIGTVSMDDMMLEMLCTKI
* = called active by the depositor; · = no result given; ! = repeats disagree.

SMILES | hgDAF-12 ag | ssDAF-12 act | DAX1 inh-1 | hcDAF12 agonist | DAX1 inh-2
CCSc1nnc(Cc2cc(=O)[nH]c(=O)[nH]2)n1-c1ccc(F)cc1 | 0 | -1 | 0 | 3 | 1
CC(=O)c1cccc(NC(=O)NCc2ccc3c(c2)OCO3)c1 | 0 | -1 | -3 | -2 | 2
CC(C)c1cc(C(N)=O)c(NC(=O)c2cccc(COc3ccc(Cl)cc3)c2)s1 | 13* | 0 | 1 | 4 | -5
O=C(/C=C/c1ccc(F)cc1)N1CCc2ccccc2C1 | 5 | 0 | 3.8* | 4 | 1
COc1cccc(OC)c1CC1SC(=O)NC1=O (configuration not stated) | -2 | -1 | -1 | 2 | 1
Cc1nc2ccc(Br)cc2c2c1CC(CO)O2 (configuration not stated) | -1 | -2 | 0 | -1 | 5.4*
CCOc1ccc(S(=O)(=O)N2CCN(CCNS(=O)(=O)c3ccc(C)cc3)CC2)cc1 | -2 | -1 | 0 | 0 | 0
CCOC(=O)Cn1cc(CN2C(C(=O)OC)CN(Cc3ccccc3)CCS2(=O)=O)nn1 (configuration not stated) | 0 | 0 | 0 | 2 | ·
O=C(/C=C/c1ccc(O)cc1)c1ccccc1 | 9 | -1 | 1 | 1 | 3
CCC1CCCCN1c1ccc([N+](=O)[O-])cc1/C=N/NC(=O)Cn1c2ccccc2c(=O)c2ccccc21 (configuration not stated) | 0 | -1 | -1 | -2 | 6.0*
c1ccc(SCc2cc(-c3ccccc3)no2)cc1 | 8 | 0 | 2 | 4 | 4
O=C(O)c1ccc(/C=N/Nc2nnnn2-c2ccccc2)cc1 | 0 | 1.6* | 0 | 0 | -2
CC(C)c1ccc(/C=C2\SC(=O)N(CC(=O)NC3CCS(=O)(=O)C3)C2=O)cc1 (configuration not stated) | 11* | -1 | 3 | 2 | 0
O=C(Cn1ncc(N2CCOCC2)c(Br)c1=O)c1ccc(Cl)cc1 | -1 | -2 | 1 | 1 | 1
COC(=O)c1cn(CCOc2ccccc2OC)c2ccccc12 | -3 | -2 | -1 | -2 | -2
O=C1c2cccc3cccc(c23)C(=O)C1(O)O | 0 | -1 | 0 | 5.8* | 1
CCCC(C)NC(=O)COC(=O)c1ccc2c(c1)C(=O)N(Cc1ccco1)C2=O (configuration not stated) | 0 | 0 | 0 | 4 | 0
O=C(COC(=O)c1c(F)cccc1Cl)NC1CCCC1 | 7 | 0 | 1 | 1 | 1
COc1ccc(OCCSc2nnnn2C2CCCCC2)cc1 | 2 | -1 | 0 | 0 | 0
CCCCc1ncc(CN2CCC(n3nccc3NC(=O)c3ccccc3Cl)CC2)[nH]1 | -1 | -1 | 0 | 0 | 0
Cc1cc(Nc2ccc([N+](=O)[O-])cc2)nc2ccccc12 | 1 | -2 | -1 | -3 | -1
COc1ccc(N=Cc2oc3ccc4ccccc4c3c2O)cc1 | 5 | 1.2* | 2 | 3 | 0
CC(c1ccccc1)c1nnc(N)s1 (configuration not stated) | -1 | -1 | 0 | -1 | 4.7*
Oc1[nH]c2ccccc2c1C=NCC1CCCO1 (configuration not stated) | 5 | -1 | 0 | 6.5* | 0
CN(C)c1ccc(C(O)Cc2nc3ccccc3n2C)cc1 (configuration not stated) | 0 | -1 | 2 | 5.6* | -1
SMILES | hgDAF-12 ag | ssDAF-12 act | DAX1 inh-1 | hcDAF12 agonist | DAX1 inh-2
CCS(=O)(=O)Nc1ccc2c(c1)C(=O)N(C)[C@@H]1CC[C@H](CC(=O)NCCOC)O[C@H]1CO2 | 1 | -1 | 0 | 1 | ·
Cc1cc(=O)n(CC(=O)O)c2ccccc12 | 1 | -1 | 0 | 4 | 1
CC(C)CC(=O)N1CCc2cc(S(=O)(=O)N(C)Cc3ccco3)ccc21 | -2 | -1 | 1 | -3 | ·
O=C(CCc1nnc(Cc2cccc(C(F)(F)F)c2)o1)NC1CC1 | 0 | 0 | 0 | 0 | 0
Cc1ccc(S(=O)(=O)N(C)C)cc1NC(=O)C(C)OC(=O)/C=C/c1cccs1 (configuration not stated) | -1 | -1 | 1 | -2 | 1
O=C(Nc1ccc2nc3n(c(=O)c2c1)CCCC3)c1ccccc1F | 2 | 0 | 1 | 0 | 1
Cc1nc(NC(=O)/C=C/c2ccc(F)cc2)sc1C(=O)N(C)C | -1 | -2 | 1 | 0 | 0
CC(=O)c1ccc(NC(=O)CSc2nnc(Cn3c(=O)sc4ccccc43)n2C)cc1 | 8 | -1 | 0 | 0 | 4.8*
O=C(NC(=S)N1CCCc2ccccc21)c1ccc([N+](=O)[O-])cc1 | 1 | 0 | 0 | 5.6* | -1
COc1ccc(OC)c(C(=O)Nc2ccc3[nH]ccc3c2)c1 | 12* | 0 | 2 | 4 | 1
O=c1[nH]n(-c2ccccc2)c(=O)c(Cl)c1Cl | · | · | · | · | 0
O=C(Nc1ccccc1C(F)(F)F)c1cc(-c2ccccc2O)on1 | 12* | 0 | 2 | 0 | 2
O=C(Nc1ccccc1F)c1ccc2ncsc2c1 | 13* | 0 | 0 | 1 | 0
COc1ccc2oc(C(=O)OCC(=O)NCCc3ccccc3)c(C)c2c1 | 3 | -1 | 0 | 0 | 0
CC(=O)N1N=C(c2ccc(C)cc2)OC1c1ccc(C(C)C)cc1 (configuration not stated) | 4 | -1 | 1 | 1 | 4.5*
CC(NC(=O)CCc1nnc(Cc2cccc(C(F)(F)F)c2)o1)C1CC1 (configuration not stated) | 10* | -2 | 1 | -1 | 1
O=C(Nc1nc2ccccc2s1)c1ccccc1[N+](=O)[O-] | 7 | 1.2* | 1 | 2 | 0
C/C(=N\NS(=O)(=O)c1ccc([N+](=O)[O-])cc1)c1ccc(NC(=O)c2ccco2)cc1 | 12* | -1 | 4.3* | 0 | 2
c1ccc2c(c1)COc1c3ncccc3nn1-2 | 13* | 0 | 2 | 2 | 1
C/C(=N\N1C(=O)c2ccccc2NC1c1ccco1)c1ccccc1O (configuration not stated) | 9 | 0 | 3 | 1 | 6.1*
CC(=O)Nc1ccc(C=NNc2ccc([N+](=O)[O-])cc2S(=O)(=O)Nc2ccccc2C(=O)O)cc1 | -2 | -1 | 3.9* | -1 | 1
Cc1ccc(C(=O)NCCSC(C)(C)C)cc1 | 11* | 0 | 4.0* | 5 | 2
Cn1c(NCc2ccc(Cl)cc2)nc2ccccc21 | 13* | 1.5* | 3 | 6 | 1
C=CCN(CC=C)CC(O)CN(c1cc([N+](=O)[O-])ccc1OC)S(=O)(=O)c1ccccc1 (configuration not stated) | 2 | 0 | 3.8* | 1 | 0
CCCN1CCN(CCCNC(=O)Cn2cc3c(n2)CCCC3)CC1 | 3 | -1 | 1 | 1 | 1
